High-throughput results (PubChem BioAssay)
Shown are actives, neighbours in structure and some others; about 7.3% of the full set was active somewhere.
Tau FP inhib = qHTS for Inhibitors of Tau Fibril Formation, Fluorescence Polarization; Microtubule-associated protein tau (Homo sapiens), P10636; K18 P301L tau heparin fibrillization, Alexa594 FP, 6 h; Potency, µM (highest dose often 57.7 µM), for inactives: at the highest dose activity, negative = inhibition, most hits filed as inhibitors; 0.39% of 280,000 active; AID 1468, 2008; note: nearly all actives have a fitted effect of over 55% in size
Target sequence (P10636 561-689 P618L limits assumed): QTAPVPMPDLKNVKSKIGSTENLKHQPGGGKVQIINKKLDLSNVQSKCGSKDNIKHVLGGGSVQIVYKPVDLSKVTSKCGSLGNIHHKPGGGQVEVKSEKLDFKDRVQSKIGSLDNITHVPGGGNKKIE
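Human K18 P301L fragment (15 uM unlabeled plus 0.24 uM Alexa 594-labeled) in 100 mM sodium acetate pH 7 with compound, aggregation induced by 20 uM heparin for 6 hr at 37 C. ThT (30 uM) added for 1 hr, then Alexa 594 FP read.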
VP16 counter = VP16 counterscreen qHTS for inhibitors of ROR gamma transcriptional activity; Drosophila S2 Gal4-VP16 UAS-luciferase, luminescence, 20 h; Potency, µM (top dose mostly 53.6 µM), without a hit: at the top dose activity, negative = inhibition, hits mostly inhibitors; 3.5% of 310,000 active;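 note: Gal4-VP16 expression switched on by copper sulfate through the metallothionein promoter; nearly all actives have a fitted effect of over 50% in size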
Tau fluor counter = Counterscreen qHTS for Inhibitors of Tau Fibril Formation, Fluorescence Polarization. Potency, µM (series often up to 57.7 µM), for the others: at the top dose activity change, negative = decrease. tau K18 P301L Alexa594 fluorescence, heparin fibrillization. 0.93% of 280,000 active; note: nearly all actives have a fitted effect of over 55% in size
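Human tau K18 P301L (15 uM unlabeled, 0.24 uM Alexa 594-labeled) in 100 mM sodium acetate pH 7 with 20 uM heparin, 6 hr at 37 C. ThT 30 uM added, 1 hr ambient; Alexa 594 FP and total fluorescence read at 555/632 nm.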
Tau fibril ThT = qHTS for Inhibitors of Tau Fibril Formation, Thioflavin T Binding; Microtubule-associated protein tau (Homo sapiens), P10636; recombinant tau K18 P301L, heparin-induced fibrillization, ThT fluorescence; AID 1460, 2008; Potency, µM (titrated, usually from 57.4 µM), for the others: top-dose activity, negative = inhibition, usual class: inhibitors; 2.1% of 270,000 active; note: nearly all actives have a fitted effect of over 55% in size
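ThT emission at 510 nm, taken 1 hr after adding 30 uM dye, quantifies aggregates formed when 20 uM heparin acts on human tau K18 P301L for 6 hr at 37 C.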
RORg inh = qHTS for inhibitors of ROR gamma transcriptional activity | Nuclear receptor ROR-gamma (Mus musculus), P51450 | Drosophila S2 Gal4-RORgamma UAS-luciferase reporter, 20 h | Potency, µM (series often up to 53.6 µM), for inactives: top-dose activity change, negative = inhibition, hits mostly inhibitors | 5.4% of 310,000 active; note: nearly all actives have a fitted effect of over 60% in size
Target sequence (P51450 whole entry, looked up, the tested form may be a part): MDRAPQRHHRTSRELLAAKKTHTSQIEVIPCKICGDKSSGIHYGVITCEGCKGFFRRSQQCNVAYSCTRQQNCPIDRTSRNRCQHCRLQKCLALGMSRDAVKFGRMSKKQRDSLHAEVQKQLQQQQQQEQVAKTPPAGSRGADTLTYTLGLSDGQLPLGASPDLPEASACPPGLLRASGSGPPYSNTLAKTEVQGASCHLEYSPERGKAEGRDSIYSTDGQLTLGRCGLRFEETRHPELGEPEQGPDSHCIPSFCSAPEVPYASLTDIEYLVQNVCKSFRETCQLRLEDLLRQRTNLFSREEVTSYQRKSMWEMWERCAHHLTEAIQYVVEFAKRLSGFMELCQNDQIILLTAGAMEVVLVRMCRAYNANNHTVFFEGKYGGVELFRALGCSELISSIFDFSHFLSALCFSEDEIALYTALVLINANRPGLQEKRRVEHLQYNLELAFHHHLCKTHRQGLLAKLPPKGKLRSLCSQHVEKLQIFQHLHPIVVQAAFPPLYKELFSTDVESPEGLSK
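In this cell-based reporter format, copper sulfate (700 uM final) drives Gal4–ROR gamma fusion expression from a metallothionein promoter in Drosophila Schneider cells; compounds preincubated 1 hr, reporter read after 20 hr at ambient temperature.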
* hit, by the source's call; ? = inconclusive; . = no result shown; [ ] = another dose, or the depositor's remark. Calls come from the whole dose curve; as a rule, active = well fitted curve in the direction sought with a large enough effect; inconclusive = small, poorly fitted or top-dose-only effect, or another doubt; inactive = no such curve, though single readings can be large; an effect the other way counts as inactive or inconclusive. % is set by controls: 0 for no effect and ±100 for the full control effect; potency is the fitted concentration of half-maximal effect.

SMILES | Tau FP inhib | VP16 counter | Tau fluor counter | Tau fibril ThT | RORg inh
Cc1cccc(NC(=O)c2ccc3ccccc3n2)c1C | 3.3% | ? | -21.0% | ? | 1.78µM*
Fc1ccc(-c2c[nH]c(=S)n2Cc2ccccc2)cc1 | -0.4% | 1.41µM* | -21.3% | -5.7% | 0.631µM*
C[C@@H](C[C@@H](O)[C@H](O)C(C)(C)O)[C@@H]1CC[C@]2(C)C3=CC[C@H]4C(C)(C)C(=O)CC[C@]4(C)[C@H]3CC[C@@]12C | -7.1% | ? | -20.1% | ? | 4.47µM*
CC(C)CCNC(=O)Nc1ccc2c(c1)N(Cc1ccccc1)C(=O)c1ccccc1S2 | 14.1µM* | . | -23.9% | 9.6% | .
CCOc1ccccc1-c1ccc(C(=O)O)o1 | -3.3%[126 µM] | -3.2%[96.6 µM] | -15.1%[126 µM] | ? | -42.9%[96.6 µM]
O=C(CSc1ncccn1)N1CCN(S(=O)(=O)c2ccccc2)CC1 | -2.5% | 0.2% | -8.8% | -9.3% | 0.4%
O=Nc1c2cc(-c3ccccc3)[nH]nc-2c2ccccc12 | -3.4% | 1.4% | 1.8% | 1.8% | -5.1%
Cc1ccc(-c2[nH]nc3c2C(c2ccoc2)C(C#N)=C(N)O3)cc1C (configuration not stated) | ? | 3.1% | ? | 31.6µM* | -5.3%
COc1ccc(C(=O)N/C(=C\c2ccco2)C(=O)OCc2ccco2)cc1 | -1.7% | 23.6% | -12.9% | . | 44.0%
N#CC(C#N)=NNc1ccc(S(=O)(=O)N2CCCCC2)cc1 | 7.6% | 22.4µM* | ? | 15.8µM* | ?
CC(C)C1S/C(=N/N=C/c2cccs2)NC1=O (configuration not stated) | 4.0% | 0.891µM* | -1.8% | -13.3% | 0.316µM*
CC(=O)c1ccsc1-c1c(C)cc2oc(=O)cc(-c3ccccc3)c2c1C | -8.1%[81.3 µM] | -4.6% | -11.8%[81.3 µM] | ? | -9.5%
CCCC(=O)Nc1c(I)cc(I)c(C[C@H](CC)C(=O)O)c1I | . | 14.2% | . | . | -9.2%
CCC(C)C(=O)Nc1nc(C)c(-c2csc(Nc3ccc(Cl)cc3)n2)s1 (configuration not stated) | 15.1% | 10µM* | 14.1µM*[quencher] | ? | -44.1%
COC(=O)C1=C(C)N(Cc2ccccc2)C(=S)N[C@H]1CCc1ccccc1 | . | ? | . | . | 4.47µM*
Cc1ccc(S(=O)(=O)NCCCNS(=O)(=O)c2ccccc2)cc1 | . | -1.6% | . | . | 31.9%[1.91 µM]
O=C(CCCN1C(=O)/C(=C\c2cccs2)SC1=S)Nc1cc([N+](=O)[O-])ccc1O | . | 20µM* | . | . | ?
COc1ccc(Cn2c(=O)[nH]c3cc(OC)c(OC)cc3c2=O)cc1 | -10.6% | -4.0% | -29.5% | . | -0.3%
COc1ccc(/C=C/C(=O)c2c(O)cc(C)oc2=O)c(OC)c1 | 3.0% | ? | -5.6% | -16.6% | ?
Cc1ccn2cc(-c3cccc([N+](=O)[O-])c3)nc2c1 | -1.5% | ? | -14.9% | ? | 10µM*
O=[N+]([O-])c1ccc(/C=N/Nc2nc(N3CCCCCC3)nc(N3CCCCCC3)n2)o1 | 19.9% | ? | ? | ? | 11.2µM*
S=C1NC2(CCCCC2)NN1c1ccccc1 | -0.6% | 1.9% | -10.5% | ? | ?
CCOC(=O)c1c(NC(=O)c2ccc(S(=O)(=O)N(C)C3CCCCC3)cc2)sc2c1CCN(C(C)C)C2 | 4.8% | . | -1.4% | -2.0% | .
CCOC(=O)c1sc(NC(=O)c2nc3nc(C)cc(C(F)F)n3n2)c(C(=O)OC(C)C)c1C | -12.3% | . | -4.0% | -0.3% | .
CCOC(=S)SCC(=O)Nc1nc(C)c(C)s1 | -6.5% | ? | -5.1% | ? | 12.6µM*
SMILES | Tau FP inhib | VP16 counter | Tau fluor counter | Tau fibril ThT | RORg inh
NS(=O)(=O)c1ccc(CCn2c(=S)[nH]c3ccc(F)cc3c2=O)cc1 | -7.4% | -6.6% | 0.2% | 0.5% | ?
N=C1S/C(=C\c2ccco2)C(=O)N1c1ccc2c(c1)OCO2 | -2.0% | ? | ? | 15.8µM* | 19.0%
N#CC1=C(N)SC(N)=C(C#N)C1c1c(Cl)cccc1Cl | -9.1% | ? | -18.1% | ? | 8.91µM*
CCOc1ccccc1N(C)C(=O)c1c2c(nc3ccccc13)C(=O)N(C1CCCCC1)C2 | 6.2% | . | -2.1% | -10.3% | .
O=c1oc2ccccc2cc1-c1cn2cccnc2n1 | -0.9% | ? | -5.7% | ? | ?
COc1cccc(C(=O)/C=C/Nc2cccc(O)c2)c1 | 8.4% | 1.26µM* | ? | ? | 7.94µM*
Cc1ccc(S(=O)(=O)Nc2ccc(C(OC(=O)c3ccccc3[N+](=O)[O-])(C(F)(F)F)C(F)(F)F)cc2)cc1 | -0.5% | -3.0% | -1.2% | 4.6% | -7.0%
Cc1ccccc1NC(=S)NCc1cccs1 | 1.3% | ? | -5.9% | -6.0% | ?
CCOC(=O)C1CCN(C(=O)c2c(C)oc3c2C(=O)c2ccccc2C3=O)CC1 | -1.6% | ? | -18.1% | -15.2% | 11.2µM*
COc1ccc(C(=O)CC(=O)c2ccccc2O)cc1 | . | 6.31µM* | . | . | 7.94µM*
CNc1ccc(Br)cc(C(=O)/C=C/c2cccc(OC)c2OC)c1=O | ? | ? | ? | 14.1µM* | ?
CN1/C(=C\C(=O)c2cncc(Br)c2)C(C)(C)c2ccccc21 | 7.8% | 11.2µM* | 16.8% | ? | -75.5%
COc1ccc(NC(=O)c2ccccc2NS(=O)(=O)c2ccc(C)cc2)c([N+](=O)[O-])c1 | 7.5% | -3.8% | ? | ? | ?
CCOC(=O)c1c(C)n(-c2ccc(OC)cc2)c2ccc(OC(=O)COc3ccccc3)cc12 | -4.2% | . | -24.7% | -18.1% | .
COc1ccc(-c2nc(-c3ccccc3)oc2Nc2c(C)cccc2C)cc1 | 3.1% | -23.2% | -2.9% | -1.6% | -1.5%
C[C@H](NC(=O)c1nc[nH]c1C(=O)NCC(=O)OCc1ccccc1)C(=O)OC(C)(C)C | . | ? | . | . | -87.8%
Cc1ccsc1/C=N/Nc1nc2ccccc2[nH]1 | 0.6% | 1.41µM* | ? | ? | 1.41µM*
CCCC(=O)Oc1c(Sc2ccc(Cl)cc2)c(C)nn1-c1ccccc1 | -24.3% | . | -27.6% | ? | .
CCOc1ccc(CNC(=S)N/N=C/c2ccc(OC)c(OC)c2)cc1 | -17.2% | 10µM* | ? | -7.8% | 11.2µM*
COc1ccc(CC(=O)Nc2ccc3nc(Nc4ccc(OC)cc4)cc(C)c3c2)cc1 | 2.2% | . | 3.55µM*[quencher] | ? | .
